{"source": "PubChem BioAssay AID1446", "about": "(The Scripps Research Institute Molecular Screening Center, 2008)", "note": "Hit rate of the full screen: of about 220,000 compounds, about 2,400 (1.1%) were called active. The sample holds actives, similar compounds and a random draw of the others, so the mix is not that of the screen. A number with no mark means an inactive call.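 The calls were made as follows: active = inhibition above the campaign mean plus 3 SD over all tested compounds (cut at about 24% in these data); inactive = the rest.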"}
{"experiment": "viability loss in Ba/F3 EpoR-JAK2V617F cells – cell-based, luminescence, JAK2V617F inhibitor project, primary screen (AID 1446);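 also: cytokine-independent growth of Ba/F3 cells driven by EpoR plus mutant JAK2; 0% = DMSO-treated cells and 100% = JAK inhibitor I control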", "details": "ATP luminescence, at 5.6 µM, stronger effect = higher value"}
{"smiles": "C[n+]1ccc(/C=C/c2c[nH]c3ccccc23)cc1", "inhibition": "88.5% (active)"}
{"smiles": "O=C(CN1CCN(S(=O)(=O)c2ccc(Br)cc2)CC1)Nc1ccccc1C(=O)c1ccccc1", "inhibition": "-3.02%"}
{"smiles": "CCOC(=O)N1CCN(S(=O)(=O)c2ccc(C(=O)Nc3ccc(F)cc3F)cc2)CC1", "inhibition": "54.4% (active)"}
{"smiles": "CCCCOc1ccc(NC(=O)[C@@H]2CCCN2C(=O)C2CCN(S(=O)(=O)c3ccc(C)cc3)CC2)cc1", "inhibition": "1.1%"}
{"smiles": "CCC(C)C(=O)Nc1cc([N+](=O)[O-])ccc1Cl", "note": "(configuration not stated)", "inhibition": "-3.84%"}
{"smiles": "CC(C)(C)c1cc(P(=O)(c2ccccc2)c2ccccc2)ccc1O", "inhibition": "-0.07%"}
{"smiles": "CN(CC(=O)Nc1cccc(F)c1)CC(=O)Nc1cccc([N+](=O)[O-])c1", "inhibition": "1.69%"}
{"smiles": "Cc1ccc(NC(=O)CN(C)Cc2ccc(F)cc2)c([N+](=O)[O-])c1", "inhibition": "-2.86%"}
{"smiles": "CSc1ccc(CN2C(=O)NC3(CCCCCC3)C2=O)cc1", "inhibition": "-4.13%"}
{"smiles": "O=[N+]([O-])c1cc(C(F)(F)F)ccc1NN=C1CCCC1", "inhibition": "-0.95%"}
{"smiles": "COc1ccc(Nc2nc(-c3ccccc3)cs2)cc1", "inhibition": "1.67%"}
{"smiles": "COc1ccc(N2CCN(Cc3cc(=O)oc4ccc5ccccc5c34)CC2)cc1", "inhibition": "0.19%"}
{"smiles": "O=S1(=O)CCC(NC(=S)SCc2ccccc2Br)C1", "note": "(configuration not stated)", "inhibition": "-4.11%"}
{"smiles": "COc1ccc(OC)c(Nc2nc(-c3ccc(O)c(O)c3)cs2)c1", "inhibition": "35.7% (active)"}
{"smiles": "COc1cc(OC)cc(C(=O)N[C@H](C(=O)OCC(=O)NC(C)c2ccccc2)C(C)C)c1", "note": "(some centres not stated)", "inhibition": "-0.99%"}
{"smiles": "CC(CNS(=O)(=O)c1ccc(Br)cc1)CN(C)C", "note": "(configuration not stated)", "inhibition": "-1.94%"}
{"smiles": "CN(Cc1nc2ccc(F)cc2[nH]1)Cc1nc(CC2CC2)no1", "inhibition": "-1.61%"}
{"smiles": "O=c1oc2ccccc2cc1-c1csc(Nc2ccc(O)cc2)n1", "inhibition": "70.4% (active)"}
{"smiles": "COc1cc(OC)cc(C(=O)N[C@H](C(=O)Nc2nc3ccccc3[nH]2)C(C)C)c1", "inhibition": "76.2% (active)"}
{"smiles": "COc1ccc(C(=O)CN(C(=O)c2ccc(Cl)cc2)N2C(=O)c3ccccc3C2=O)cc1", "inhibition": "0%"}
{"smiles": "CCOC(=O)c1ccc(NC(=O)Cn2nnc(-c3ccc(C)cc3)n2)cc1", "inhibition": "-1.34%"}
{"smiles": "Cc1ccc2c(c1)C1CN(C)CCC1N2S(=O)(=O)c1ccc(Oc2ccc([N+](=O)[O-])cc2)cc1", "note": "(configuration not stated)", "inhibition": "-5.1%"}
{"smiles": "Cc1ccc(O)c(CNc2nc3ccccc3n2C)c1", "inhibition": "1.4%"}
{"smiles": "CCOc1cc(/C=C2/C(=N)N3OC(C)=CC3=NC2=O)ccc1OC", "inhibition": "1.56%"}
{"smiles": "COc1ccc2nc(Nc3nc(-c4ccncc4)cs3)sc2c1", "inhibition": "3.58%"}
{"smiles": "Cc1ccc(CNC(=O)C2CC(c3ccccc3[N+](=O)[O-])=NO2)o1", "note": "(configuration not stated)", "inhibition": "-5.08%"}
{"smiles": "CC1(C)OC(=O)C(=CSc2ccc(C(C)(C)C)cc2)C(=O)O1", "inhibition": "-1.81%"}
{"smiles": "Cc1cc(C(=O)CCl)c(C)n1CC1COc2ccccc2O1", "note": "(configuration not stated)", "inhibition": "2.03%"}
{"smiles": "CN(C)c1ccc(Nc2c3c4c(cccc4n(C)c2=O)C(=O)c2ccccc2-3)cc1", "inhibition": "2.4%"}
{"smiles": "CSC(=S)N/N=C/c1c[nH]c2ccccc12", "inhibition": "-3.06%"}
{"smiles": "CN(NC(=O)c1ccccc1F)c1nc(C(F)(F)F)nc2ccccc12", "inhibition": "73.2% (active)"}
{"smiles": "O=C(c1ccc(OC2CCN(Cc3ccccn3)CC2)cc1)N1CCCCCC1", "inhibition": "-0.65%"}
{"smiles": "CCC1CCCCN1CCCNC(=O)c1cc2c(Cl)nc3ccccc3c2s1", "note": "(configuration not stated)", "inhibition": "58.8% (active)"}
{"smiles": "Nc1nc(SC23CC4CC(CC(C4)C2)C3)ns1", "inhibition": "-4.14%"}
{"smiles": "COc1ccc2c(Cl)c(C(=O)NCc3ccco3)sc2c1", "inhibition": "-3.38%"}
{"smiles": "CC(C)(C)OC(=O)NCCCCCC(=O)N/N=C/c1coc2ccccc2c1=O", "inhibition": "0.8%"}
{"smiles": "COc1ccc(NC(=O)/C(Cl)=C(/Cl)S(=O)Cc2ccc(C)cc2)cn1", "note": "(configuration not stated)", "inhibition": "100% (active)"}
{"smiles": "Cc1ccc(S(=O)(=O)N(C)c2ccc(OCC(=O)NC3=NCCS3)cc2)cc1", "inhibition": "4.42%"}
{"smiles": "COc1ccc(/C=C/CN2CCCC(C(=O)c3cc(F)ccc3F)C2)cc1", "note": "(configuration not stated)", "inhibition": "0%"}
{"smiles": "CCOc1cccc(-n2nnnc2-c2ccc(OC)cc2)c1", "inhibition": "62.5% (active)"}
{"smiles": "CCCOC(=O)c1[nH]c2c(c1C)C(=O)CC(c1cccs1)C2", "note": "(configuration not stated)", "inhibition": "74.3% (active)"}
{"smiles": "COc1ccc(C)cc1Nc1nc(-c2c(C)[nH]c3ccccc23)cs1", "inhibition": "-2.69%"}
{"smiles": "CC[C@H]1CN2CCc3cc(OC)c(OC)cc3[C@@H]2C[C@@H]1C[C@H]1NCCc2cc(OC)c(OC)cc21", "inhibition": "101% (active)"}
{"smiles": "CCCC(NC(=O)c1ccco1)c1nc2ccccc2[nH]1", "note": "(configuration not stated)", "inhibition": "4.01%"}
{"smiles": "CCn1c(/C=C/c2ccc([N+](=O)[O-])o2)nc2ccccc2c1=O", "inhibition": "40.5% (active)"}
{"smiles": "O=C(CC(c1ccccc1)c1cc(Cl)ccc1O)NCCN1CCOCC1", "note": "(configuration not stated)", "inhibition": "-3.6%"}
{"smiles": "COc1ccc(/C=C2/SC(=O)N(CCCCCC(=O)Nc3ccccc3C(=O)O)C2=S)cc1", "inhibition": "-2.34%"}
{"smiles": "O=C(NC(=O)c1ccccc1N1CCCCC1)Nc1ccc(Br)cc1", "inhibition": "0.79%"}
{"smiles": "Cc1cccc(-[n+]2c(-c3cccc(Br)c3)[nH]c3nc4ccccc4nc32)c1", "inhibition": "-1.46%"}
{"smiles": "COc1ccccc1/C=N\\Nc1cc(C)nc(-n2nc(C)cc2C)n1", "inhibition": "-2.19%"}
{"smiles": "O=C(Oc1ccccc1Cl)c1ccc(N2CCOCC2)c([N+](=O)[O-])c1", "inhibition": "0.46%"}
{"smiles": "Clc1ccc(C[n+]2cc(-c3ccc(Cl)cc3)n3c2CCC3)cc1", "inhibition": "50.1% (active)"}
{"smiles": "Cc1ccc(NC(=O)Nc2ccccc2)c(Br)c1", "inhibition": "1.27%"}
{"smiles": "Fc1ccc2[nH]c3c(N4CCN(Cc5ccc6c(c5)OCO6)CC4)ncnc3c2c1", "inhibition": "37.1% (active)"}
{"smiles": "Cc1cc2oc(C(=O)Nc3c(C)n(C)n(-c4ccccc4)c3=O)c(C)c2cc1Cl", "inhibition": "-1.25%"}
{"smiles": "Cc1cccc(NC(=S)NC(=O)c2ccc(Br)o2)c1", "inhibition": "1.21%"}
{"smiles": "CCN(CC)c1ccc(NC(=O)c2ccc(Cl)nc2)cc1", "inhibition": "81.4% (active)"}
{"smiles": "COc1cccc(NC(=O)CC2C(=O)NCCN2C(=S)Nc2ccc(F)cc2)c1", "note": "(configuration not stated)", "inhibition": "3.64%"}
{"smiles": "COc1ccc(CN(C)C(C)C(=O)NC2CCCc3ccccc32)cc1", "note": "(configuration not stated)", "inhibition": "3.02%"}
{"smiles": "CCC1CCCCN1CCCNC(=O)Cn1nc(-c2ccccc2)ccc1=O", "note": "(configuration not stated)", "inhibition": "-2.73%"}
{"smiles": "CCOc1ccc(C2c3[nH]c4ccccc4c3CCN2Cc2cccn2-c2ncccn2)cc1", "note": "(configuration not stated)", "inhibition": "-1.83%"}
{"smiles": "COc1ccc(Cl)cc1C(=O)NCC#N", "inhibition": "-0.27%"}
{"smiles": "CCN1CCN(CCNC(=O)c2ccc(/C=C3/Sc4ccccc4N(Cc4cccc(C)c4)C3=O)cc2)CC1", "inhibition": "4.4%"}
{"smiles": "CN(C)CCNC(=O)/C(=C/c1cccc([N+](=O)[O-])c1)NC(=O)c1ccccc1", "inhibition": "3.86%"}
{"smiles": "Cc1c(CCC(=O)O)c(=O)oc2cc3occ(-c4ccccc4)c3cc12", "inhibition": "2.82%"}
{"smiles": "CCCCN1C(=O)CCC(C(=O)O)C1c1ccc(OC)cc1", "note": "(configuration not stated)", "inhibition": "-6.4%"}
{"smiles": "O=C(NC1CCCCC1)c1cc(C2CC2)on1", "inhibition": "-4.7%"}
{"smiles": "O=C1CC(c2c(F)cccc2Cl)C(n2cncn2)C(O)=C1C1NCCc2ccccc21", "note": "(configuration not stated)", "inhibition": "-3.23%"}
{"smiles": "O=c1[nH]c2ccccc2s1", "inhibition": "1.22%"}
{"smiles": "COc1ccccc1-c1nc(C#N)c(N2CCC(C(N)=O)CC2)o1", "inhibition": "-2.39%"}
{"smiles": "CC(C)(C)c1ccc(Oc2ccc(N)cc2)cc1", "inhibition": "33.3% (active)"}
{"smiles": "Cc1cc([N+](=O)[O-])ccc1NC(=O)c1ccc(NC(=O)C(C)C)cc1", "inhibition": "0.7%"}
{"smiles": "COc1ccc(C2C(C(C)=O)=C(O)C(=O)N2CCc2c[nH]c3ccccc23)cc1", "note": "(configuration not stated)", "inhibition": "-3.16%"}
{"smiles": "Cc1ccc(Oc2ccc(N)cc2)cc1", "inhibition": "0.92%"}
{"smiles": "CCN(CC)C(=O)CN(c1cccc([N+](=O)[O-])c1)S(=O)(=O)c1ccccc1", "inhibition": "0.82%"}
{"smiles": "CN(C)c1cc[n+](Cc2ccccc2)cc1", "inhibition": "87.3% (active)"}
{"smiles": "COc1ccc(NS(=O)(=O)c2ccc(N3CCOCC3)c(NC(=O)c3ccccc3Br)c2)cc1", "inhibition": "2.5%"}
{"smiles": "OCC1(Cc2ccccc2C(F)(F)F)CCN(Cc2ccncc2)CC1", "inhibition": "3.31%"}
{"smiles": "COC(=O)c1ccc(Cc2ccccc2)o1", "inhibition": "-0.12%"}
{"smiles": "COc1ccc(Cc2nnc(N/N=C/c3ccccc3O)[nH]c2=O)cc1OC", "inhibition": "24.2% (active)"}
{"smiles": "CCC(=O)N1CCCc2ccccc21", "inhibition": "-4.91%"}
{"smiles": "O=[N+]([O-])C(=c1ccc2c(c1)N1C3=C(CCCC3)CC3CCCCC31N=2)[N+](=O)[O-]", "note": "(configuration not stated)", "inhibition": "-3.46%"}
{"smiles": "CC(=O)N1CCN(S(=O)(=O)c2c(F)cc(F)c(Cl)c2F)CC1", "inhibition": "-1.72%"}
{"smiles": "C/C(=N\\NC(=O)c1cccc(N2CCCC2=O)c1)c1ccc(N)cc1", "inhibition": "0.87%"}
{"smiles": "CC(=O)c1sc(NC(=O)c2cccc3ccccc23)nc1C", "inhibition": "-0.63%"}
{"smiles": "Nc1nc(NC(=O)/C=C/c2ccc(F)cc2)nn1-c1ccccc1", "inhibition": "1.73%"}
{"smiles": "COc1ccc(C(=O)CSc2nnc(NC(=O)C3CC(=O)N(c4cccc(OC)c4)C3)s2)cc1", "note": "(configuration not stated)", "inhibition": "0.22%"}
{"smiles": "COc1ccccc1Nc1nc(N)nc(CN(C)C2CCCCC2)n1", "inhibition": "-3.54%"}
{"smiles": "CCOC(=O)C1C(c2ccc(OC)c(OC)c2)c2c([nH][nH]c2=O)CC1(C)O", "note": "(configuration not stated)", "inhibition": "-0.54%"}
{"smiles": "CN(Cc1ccccc1)C(=O)CCc1ccccc1", "inhibition": "-4.97%"}
{"smiles": "CCCCNc1nc2c(c(=O)n(C)c(=O)n2C)n1Cc1cccc(OC)c1", "inhibition": "52.4% (active)"}
{"smiles": "Cn1cnc(C(F)(F)F)c1-c1ccc([N+](=O)[O-])cc1", "inhibition": "-0.95%"}
{"smiles": "O=C(Nc1nc2ccc([N+](=O)[O-])cc2s1)c1ccncc1", "inhibition": "-1.41%"}
{"smiles": "CCCCCCc1cc2cc(-c3nnc(-c4cccc(OC)c4)o3)c(=O)oc2cc1O", "inhibition": "-1.07%"}
{"smiles": "O=C(COC(=O)CNS(=O)(=O)c1ccccc1)NC12CC3CC(CC(C3)C1)C2", "inhibition": "2.17%"}
{"smiles": "C/[N+]([O-])=C\\c1ccc([N+](=O)[O-])o1", "inhibition": "-0.25%"}
{"smiles": "Cc1n[nH]c(=O)n1-c1ccc(C(C)C)cc1", "inhibition": "0.05%"}
